# Data taken from PubChem BioAssay AID720664 (National Center for Advancing Translational Sciences (NCATS), 2013).
# Records with an inconclusive call do not appear. A number with no mark means an inactive call. The source made the active and inactive calls. Calls follow the shape of the dose curve; as a rule, active = well fitted inhibition curve with a large enough effect; inconclusive = small, poorly fitted or top-dose-only effect; inactive = flat fitted curve, though single readings scatter.
# Biological target: Galactokinase (Homo sapiens) (UniProt P51570)
# Sequence (P51570 whole entry, looked up): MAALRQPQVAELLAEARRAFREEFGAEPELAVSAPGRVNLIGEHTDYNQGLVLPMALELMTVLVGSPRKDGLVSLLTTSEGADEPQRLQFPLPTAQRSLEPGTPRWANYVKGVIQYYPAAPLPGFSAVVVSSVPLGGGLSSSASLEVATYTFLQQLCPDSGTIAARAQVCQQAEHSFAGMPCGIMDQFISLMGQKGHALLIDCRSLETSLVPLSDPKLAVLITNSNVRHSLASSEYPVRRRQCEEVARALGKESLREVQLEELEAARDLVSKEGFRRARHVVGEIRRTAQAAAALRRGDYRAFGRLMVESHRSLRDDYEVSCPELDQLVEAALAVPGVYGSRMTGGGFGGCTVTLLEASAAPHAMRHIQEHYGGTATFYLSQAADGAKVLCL
# Assay: qHTS for Inhibitors of Human Galactokinase (GALK): SAR round 3
# Details: ADP detection luminescence, 1 h; series mostly up to 57.5 µM; activity change, negative = inhibition: at the top concentration
# From the text: Inherited deficiency of galactose-1-phosphate uridyltransferase (GALT) can result in a potentially lethal disorder called Classic Galactosemia (OMIM 230400). Several lines of evidence indicate that an elevated level of galactose-1-phosphate (gal-1-p), the product of galactokinase (GALK), is a major, if not sole, pathogenic mechanism in patients with classic galactosemia. Therefore, finding inhibitors of GALK is a potential novel therapy for this inherent metabolic disease and is the long term goal of this project. Active compounds observed in the qHTS GALK assay (AID: 1868) were cherry picked and re-screened for validation. GALK (provided by Kent Lai) was assayed using ATP and D-(+)-Galactose (Sigma-Aldrich cat# G0750) as substrates. Promega ADP-Glo technology was used to detect the ADP product formed after the kinase reaction. Kinase reactions with and without GALK were used as negative and positive controls together with Protein Tyrosine Phosphatase CD45 inhibitor (EMD Bioscience cat# 540215) which is shown to inhibit GALK activity. Decrease in activity corresponds to inhibition of the enzyme, the desired outcome for this assay. NIH Molecular Libraries Probe Production Network [MLPCN] NIH Chemical Genomics Center [NCGC] Grant: MH085689-01 PI Name: Kent Lai, University of Utah
# Three uL/well of ATP-buffer solution (35 uM ATP, 20mM HEPES pH8.0, 5 mM MgCl2, 60 mM NaCl, 1 mM DTT, 0.01% BSA final concentration) was dispensed into 1536-well, assay plates (Greiner, solid white medium-binding plates) with Aurora Discovery BioRAPTR Flying Reagent Dispenser (FRD; Beckton-Dickenson). Compound and control solution (23 nL) was transferred to the assay plate using the Kalypsys 1536-pin tool apparatus. One uL/well GALK-galactose solution (5 nM GALK, 100 uM galactose, 20 mM HEPES pH8.0, 5 mM MgCl2, 60 mM NaCl, 1 mM DTT, 0.01% BSA final concentration) was then added using the FRD yielding a total kinase reaction volume of 4 uL/ well. After 1 hour of room temperature incubation, 4 uL Kinase-Glo Plus reagent was added for a final assay volume of 8 uL/well. Luminescence was detected with the ViewLux plate reader (Perkin Elmer, Waltham, MA) after 2 min incubation using a 1 sec exposure time and 2x binning.
Structure (SMILES),Potency,"activity change, negative = inhibition [%]"
Cn1cc(Br)c(C2N=C(Nc3nc4ccccc4o3)NC3=C2C(=O)CCC3)n1 (centres undefined),9.68 µM (active),–
O=C1CCCC2=C1C(c1[nH]ncc1Cl)N=C(Nc1nc3ccc(F)cc3o1)N2 (centres undefined),–,0.665
CC(=O)Nc1ncc(S(=O)(=O)N2CCOCC2)s1,–,-1.9
CC1=C(C(=O)Nc2nncs2)C(c2nn(C)cc2Cl)N=C(Nc2nc3ccccc3o2)N1 (centres undefined),17.2 µM (active),–
Cc1ccc2nc(NC3=NC(c4[nH]ncc4Cl)C4=C(CCCC4=O)N3)oc2c1 (centres undefined),–,13.9
CC1=C(C(=O)Nc2nccs2)C(c2ccccc2Br)N=C(Nc2nc3ccccc3o2)N1 (centres undefined),–,-26.6
Cn1cc(Cl)c(C2N=C(Nc3nc4ccccc4o3)NC3=C2C(=O)CCC3)n1 (centres undefined),12.2 µM (active),–
CCCc1ccc(NC(=O)c2ccc3c(c2)NC(=O)CS3)cc1,–,3.14
Cc1cccc2nc(NC3=NC(c4[nH]ncc4Cl)C4=C(CCCC4=O)N3)oc12 (centres undefined),–,-0.192
